{"source": "paper PMC8384837", "about": "“Expanding the binding specificity for RNA recognition by a PUF domain”", "assay_in_all_cases": "yeast three-hybrid, YBZ-1, SC-Leu-His + 0.5 mM 3-AT, 4 days", "details_in_all_cases": "tags: N-Gal4 AD-HA kept; label: inside an RPR1-promoter hybrid RNA with tandem MS2 sites; ssRNA", "key": {"PUM1 PUF domain R4-SNM": {"biological_target": "PUM1 PUF domain R4-SNM (Homo sapiens, UniProt Q14671 828-1176, N971S;H972N;Q975M)", "method_in_brief": "(§1)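 A centromeric plasmid in strain YBZ-1 co-expressed Pumilio-1 PUF domain libraries, randomized at the three base-contacting residues of each repeat, with matching RNA elements; the strain carries a LexA–MS2 coat fusion and a HIS3 reporter. After four days on SC-Leu (input) or SC-Leu-His + 0.5 mM 3-AT (selection), the repeat regions were PCR-amplified and Illumina-sequenced. The interaction score is the log change in variant frequency from input to selection, using log2 and a pseudocount of 1 where absent.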"}, "PUM1 PUF domain R4-EWY": {"biological_target": "PUM1 PUF domain R4-EWY (Homo sapiens, UniProt Q14671 828-1176, N971E;H972W;Q975Y)", "method_in_brief": "as §1"}, "PUM1 PUF domain R4-SMT": {"biological_target": "PUM1 PUF domain R4-SMT (Homo sapiens, UniProt Q14671 828-1176, N971S;H972M;Q975T)", "sequence (Q14671 828-1176 N971S/H972M/Q975T)": "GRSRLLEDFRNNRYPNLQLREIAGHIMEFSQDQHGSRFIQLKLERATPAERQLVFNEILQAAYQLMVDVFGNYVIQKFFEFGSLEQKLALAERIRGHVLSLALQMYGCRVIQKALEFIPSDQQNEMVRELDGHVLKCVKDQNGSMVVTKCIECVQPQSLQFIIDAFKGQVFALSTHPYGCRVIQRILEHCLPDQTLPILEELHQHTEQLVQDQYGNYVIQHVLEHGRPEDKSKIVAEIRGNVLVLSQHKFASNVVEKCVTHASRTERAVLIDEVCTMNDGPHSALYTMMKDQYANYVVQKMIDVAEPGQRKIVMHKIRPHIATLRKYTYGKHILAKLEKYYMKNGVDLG", "method_in_brief": "as §1"}, "PUM1 PUF domain R5-RRN": {"biological_target": "PUM1 PUF domain R5-RRN (Homo sapiens, UniProt Q14671 828-1176, C1007R;Q1011N)", "sequence (Q14671 828-1176 C1007R/Q1011N)": "as the sequence (Q14671 828-1176 N971S/H972M/Q975T) above, with S144N, M145H, T148Q, C180R, Q184N counted along it", "method_in_brief": "as §1"}, "PUM1 PUF domain R3-KSG": {"biological_target": "PUM1 PUF domain R3-KSG (Homo sapiens, UniProt Q14671 828-1176, C935K;R936S;Q939G)", "method_in_brief": "as §1"}, "PUM1 PUF domain R3-GRF": {"biological_target": "PUM1 PUF domain R3-GRF (Homo sapiens, UniProt Q14671 828-1176, C935G;Q939F)", "sequence (Q14671 828-1176 C935G/Q939F)": "as the sequence (Q14671 828-1176 N971S/H972M/Q975T) above, with C108G, Q112F, S144N, M145H, T148Q counted along it", "method_in_brief": "as §1"}, "PUM1 PUF domain R3-GPS": {"biological_target": "PUM1 PUF domain R3-GPS (Homo sapiens, UniProt Q14671 828-1176, C935G;R936P;Q939S)", "sequence (Q14671 828-1176 C935G/R936P/Q939S)": "as the sequence (Q14671 828-1176 N971S/H972M/Q975T) above, with C108G, R109P, Q112S, S144N, M145H, T148Q counted along it", "method_in_brief": "as §1"}, "PUM1 PUF domain R3-NPR": {"biological_target": "PUM1 PUF domain R3-NPR (Homo sapiens, UniProt Q14671 828-1176, C935N;R936P;Q939R)", "sequence (Q14671 828-1176 C935N/R936P/Q939R)": "as the sequence (Q14671 828-1176 N971S/H972M/Q975T) above, with C108N, R109P, Q112R, S144N, M145H, T148Q counted along it", "method_in_brief": "as §1"}, "PUM1 PUF domain R1-RKM": {"biological_target": "PUM1 PUF domain R1-RKM (Homo sapiens, UniProt Q14671 828-1176, S863R;R864K;Q867M)", "sequence (Q14671 828-1176 S863R/R864K/Q867M)": "as the sequence (Q14671 828-1176 N971S/H972M/Q975T) above, with S36R, R37K, Q40M, S144N, M145H, T148Q counted along it", "method_in_brief": "as §1"}, "PUM1 PUF domain R8-LWR": {"biological_target": "PUM1 PUF domain R8-LWR (Homo sapiens, UniProt Q14671 828-1176, N1122L;Y1123W;Q1126R)", "method_in_brief": "as §1"}, "PUM1 PUF domain R8-VWQ": {"biological_target": "PUM1 PUF domain R8-VWQ (Homo sapiens, UniProt Q14671 828-1176, N1122V;Y1123W)", "method_in_brief": "as §1"}, "PUM1 PUF domain R8-SWG": {"biological_target": "PUM1 PUF domain R8-SWG (Homo sapiens, UniProt Q14671 828-1176, N1122S;Y1123W;Q1126G)", "method_in_brief": "as §1"}, "PUM1 PUF domain R8-RGK": {"biological_target": "PUM1 PUF domain R8-RGK (Homo sapiens, UniProt Q14671 828-1176, N1122R;Y1123G;Q1126K)", "method_in_brief": "as §1"}, "PUM1 PUF domain R8-PFK": {"biological_target": "PUM1 PUF domain R8-PFK (Homo sapiens, UniProt Q14671 828-1176, N1122P;Y1123F;Q1126K)", "sequence (Q14671 828-1176 N1122P/Y1123F/Q1126K)": "as the sequence (Q14671 828-1176 N971S/H972M/Q975T) above, with S144N, M145H, T148Q, N295P, Y296F, Q299K counted along it", "method_in_brief": "as §1"}, "PUM1 PUF domain R5-ARR": {"biological_target": "PUM1 PUF domain R5-ARR (Homo sapiens, UniProt Q14671 828-1176, C1007A;Q1011R)", "sequence (Q14671 828-1176 C1007A/Q1011R)": "as the sequence (Q14671 828-1176 N971S/H972M/Q975T) above, with S144N, M145H, T148Q, C180A, Q184R counted along it", "method_in_brief": "as §1"}, "PUM1 PUF domain R7-GGN": {"biological_target": "PUM1 PUF domain R7-GGN (Homo sapiens, UniProt Q14671 828-1176, S1079G;N1080G;E1083N)", "method_in_brief": "as §1"}, "PUM1 PUF domain R7-RVV": {"biological_target": "PUM1 PUF domain R7-RVV (Homo sapiens, UniProt Q14671 828-1176, S1079R;N1080V;E1083V)", "method_in_brief": "as §1"}, "PUM1 PUF domain R3-TCE": {"biological_target": "PUM1 PUF domain R3-TCE (Homo sapiens, UniProt Q14671 828-1176, C935T;R936C;Q939E)", "sequence (Q14671 828-1176 C935T/R936C/Q939E)": "as the sequence (Q14671 828-1176 N971S/H972M/Q975T) above, with C108T, R109C, Q112E, S144N, M145H, T148Q counted along it", "method_in_brief": "as §1"}, "PUM1 PUF domain R3-GFG": {"biological_target": "PUM1 PUF domain R3-GFG (Homo sapiens, UniProt Q14671 828-1176, C935G;R936F;Q939G)", "sequence (Q14671 828-1176 C935G/R936F/Q939G)": "as the sequence (Q14671 828-1176 N971S/H972M/Q975T) above, with C108G, R109F, Q112G, S144N, M145H, T148Q counted along it", "method_in_brief": "as §1"}, "PUM1 PUF domain R3-APF": {"biological_target": "PUM1 PUF domain R3-APF (Homo sapiens, UniProt Q14671 828-1176, C935A;R936P;Q939F)", "method_in_brief": "as §1"}}, "data": [{"sequence": "GGCUAGAACUAGUGGAUCCCCCGGCGCCCGGCGGCUCGAGCCCGGGUAAGUGUAUAUAGUCUGCAUGCCGCCGGGCGCCAUGCCUGCAGGUCGACUCUAGAAAACAUG", "values": [{"measurement": "binding signal", "setting": "PUM1 PUF domain R4-SNM", "result": "2.9 log2 enrichment (interaction score)"}, {"measurement": "binding signal", "setting": "PUM1 PUF domain R4-EWY", "result": "5.52 log2 enrichment (interaction score)"}, {"measurement": "binding signal", "setting": "PUM1 PUF domain R4-SMT", "result": "5.3 log2 enrichment (interaction score)"}]}, {"sequence": "GGCUAGAACUAGUGGAUCCCCCGGCGCCCGGCGGCUCGAGCCCGGGUAAGUGUUAAUAGUCUGCAUGCCGCCGGGCGCCAUGCCUGCAGGUCGACUCUAGAAAACAUG", "values": [{"measurement": "binding signal", "setting": "PUM1 PUF domain R5-RRN", "result": "3.66 log2 enrichment (interaction score)"}]}, {"sequence": "GGCUAGAACUAGUGGAUCCCCCGGCGCCCGGCGGCUCGAGCCCGGGUAAGUGUAAUUAGUCUGCAUGCCGCCGGGCGCCAUGCCUGCAGGUCGACUCUAGAAAACAUG", "values": [{"measurement": "binding signal", "setting": "PUM1 PUF domain R3-KSG", "result": "2.51 log2 enrichment (interaction score)"}, {"measurement": "binding signal", "setting": "PUM1 PUF domain R3-GRF", "result": "0.84 log2 enrichment (interaction score)"}, {"measurement": "binding signal", "setting": "PUM1 PUF domain R3-GPS", "result": "1.97 log2 enrichment (interaction score)"}, {"measurement": "binding signal", "setting": "PUM1 PUF domain R3-NPR", "result": "2.25 log2 enrichment (interaction score)"}]}, {"sequence": "GGCUAGAACUAGUGGAUCCCCCGGCGCCCGGCGGCUCGAGCCCGGGUAAGUGUAAAUUGUCUGCAUGCCGCCGGGCGCCAUGCCUGCAGGUCGACUCUAGAAAACAUG", "values": [{"measurement": "binding signal", "setting": "PUM1 PUF domain R1-RKM", "result": "3.28 log2 enrichment (interaction score)"}]}, {"sequence": "GGCUAGAACUAGUGGAUCCCCCGGCGCCCGGCGGCUCGAGCCCGGGUAAGCGUAAAUAGUCUGCAUGCCGCCGGGCGCCAUGCCUGCAGGUCGACUCUAGAAAACAUG", "values": [{"measurement": "binding signal", "setting": "PUM1 PUF domain R8-LWR", "result": "4.82 log2 enrichment (interaction score)"}, {"measurement": "binding signal", "setting": "PUM1 PUF domain R8-VWQ", "result": "2.89 log2 enrichment (interaction score)"}, {"measurement": "binding signal", "setting": "PUM1 PUF domain R8-SWG", "result": "2.43 log2 enrichment (interaction score)"}, {"measurement": "binding signal", "setting": "PUM1 PUF domain R8-RGK", "result": "2.62 log2 enrichment (interaction score)"}, {"measurement": "binding signal", "setting": "PUM1 PUF domain R8-PFK", "result": "4.13 log2 enrichment (interaction score)"}]}, {"sequence": "GGCUAGAACUAGUGGAUCCCCCGGCGCCCGGCGGCUCGAGCCCGGGUAAGUGUCAAUAGUCUGCAUGCCGCCGGGCGCCAUGCCUGCAGGUCGACUCUAGAAAACAUG", "values": [{"measurement": "binding signal", "setting": "PUM1 PUF domain R5-RRN", "result": "4.4 log2 enrichment (interaction score)"}, {"measurement": "binding signal", "setting": "PUM1 PUF domain R5-ARR", "result": "4.7 log2 enrichment (interaction score)"}]}, {"sequence": "GGCUAGAACUAGUGGAUCCCCCGGCGCCCGGCGGCUCGAGCCCGGGUAAGUGUGAAUAGUCUGCAUGCCGCCGGGCGCCAUGCCUGCAGGUCGACUCUAGAAAACAUG", "values": [{"measurement": "binding signal", "setting": "PUM1 PUF domain R5-RRN", "result": "1.8 log2 enrichment (interaction score)"}]}, {"sequence": "GGCUAGAACUAGUGGAUCCCCCGGCGCCCGGCGGCUCGAGCCCGGGUAAGUUUAAAUAGUCUGCAUGCCGCCGGGCGCCAUGCCUGCAGGUCGACUCUAGAAAACAUG", "values": [{"measurement": "binding signal", "setting": "PUM1 PUF domain R7-GGN", "result": "3.78 log2 enrichment (interaction score)"}, {"measurement": "binding signal", "setting": "PUM1 PUF domain R7-RVV", "result": "2.58 log2 enrichment (interaction score)"}]}, {"sequence": "GGCUAGAACUAGUGGAUCCCCCGGCGCCCGGCGGCUCGAGCCCGGGUAAGUGUAAGUAGUCUGCAUGCCGCCGGGCGCCAUGCCUGCAGGUCGACUCUAGAAAACAUG", "values": [{"measurement": "binding signal", "setting": "PUM1 PUF domain R3-TCE", "result": "5.59 log2 enrichment (interaction score)"}, {"measurement": "binding signal", "setting": "PUM1 PUF domain R3-GFG", "result": "1.23 log2 enrichment (interaction score)"}]}, {"sequence": "GGCUAGAACUAGUGGAUCCCCCGGCGCCCGGCGGCUCGAGCCCGGGUAAGUGUAAAUAGUCUGCAUGCCGCCGGGCGCCAUGCCUGCAGGUCGACUCUAGAAAACAUG", "values": [{"measurement": "binding signal", "setting": "PUM1 PUF domain R8-LWR", "result": "4.7 log2 enrichment (interaction score)"}, {"measurement": "binding signal", "setting": "PUM1 PUF domain R4-SNM", "result": "2 log2 enrichment (interaction score)"}, {"measurement": "binding signal", "setting": "PUM1 PUF domain R8-SWG", "result": "2.95 log2 enrichment (interaction score)"}, {"measurement": "binding signal", "setting": "PUM1 PUF domain R8-RGK", "result": "0.16 log2 enrichment (interaction score)"}, {"measurement": "binding signal", "setting": "PUM1 PUF domain R3-APF", "result": "5.42 log2 enrichment (interaction score)"}, {"measurement": "binding signal", "setting": "PUM1 PUF domain R5-RRN", "result": "2.02 log2 enrichment (interaction score)"}, {"measurement": "binding signal", "setting": "PUM1 PUF domain R3-GRF", "result": "4.89 log2 enrichment (interaction score)"}, {"measurement": "binding signal", "setting": "PUM1 PUF domain R5-ARR", "result": "4.33 log2 enrichment (interaction score)"}, {"measurement": "binding signal", "setting": "PUM1 PUF domain R3-GFG", "result": "3.47 log2 enrichment (interaction score)"}, {"measurement": "binding signal", "setting": "PUM1 PUF domain R3-GPS", "result": "2.12 log2 enrichment (interaction score)"}, {"measurement": "binding signal", "setting": "PUM1 PUF domain R4-SMT", "result": "1.34 log2 enrichment (interaction score)"}, {"measurement": "binding signal", "setting": "PUM1 PUF domain R8-PFK", "result": "5.15 log2 enrichment (interaction score)"}]}]}
